In the library only some 1.4% were active in any assay of this set; here they are far more common.
LYPLA2 inh: LYPLA2 (human) inhibition in PME1 counter-screen. recombinant LYPLA2, FP-Rh probe fluorescence polarization. inhibition, % at 5.9 µM. 320,000 tested, 0.38% active. AID 2177;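 active means inhibition above the screen-wide mean plus 3 SD, limit set per campaign, cut at about 26% in these data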;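 further: 0% = LYPLA2 with DMSO and 100% = wells lacking LYPLA2 enzyme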
Target sequence (O95372 whole entry, looked up): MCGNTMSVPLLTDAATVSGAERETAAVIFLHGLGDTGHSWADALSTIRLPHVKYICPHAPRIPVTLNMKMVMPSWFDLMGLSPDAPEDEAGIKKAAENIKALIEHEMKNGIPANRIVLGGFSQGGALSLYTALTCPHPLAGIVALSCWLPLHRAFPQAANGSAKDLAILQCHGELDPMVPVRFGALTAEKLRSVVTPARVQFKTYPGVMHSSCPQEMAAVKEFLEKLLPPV
EBNA-1 inhibitor: blocks EBNA-1 binding to DNA. EBNA-1 DNA binding, fluorescence polarization. inhibition, % at 14.8 µM. 300,000 tested, 0.34% active. AID 1950; in the data active means inhibition above about 28%
ZTA DNA inh: counter-screen for EBNA-1 inhibitors: inhibitors of Epstein-Barr virus ZTA; P03206; ZTA-DNA binding, fluorescence polarization; inhibition, % at 11 µM; 320,000 tested, 0.15% active; AID 2234; in the data active means inhibition above about 33%
Target sequence (P03206 whole entry, looked up): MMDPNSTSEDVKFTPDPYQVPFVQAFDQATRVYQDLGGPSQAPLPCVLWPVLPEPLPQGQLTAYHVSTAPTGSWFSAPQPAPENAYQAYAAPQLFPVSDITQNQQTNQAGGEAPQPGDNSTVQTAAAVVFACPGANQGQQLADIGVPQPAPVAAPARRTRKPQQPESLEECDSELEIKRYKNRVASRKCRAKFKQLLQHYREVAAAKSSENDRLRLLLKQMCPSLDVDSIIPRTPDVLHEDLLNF
LANA-H2B inh: blocks KSHV LANA binding to histone H2A/H2B; cell-free LANA-H2A/H2B peptide, fluorescence polarization; 320,000 tested, 0.6% active; Q9QR71; inhibition, % (no concentration beside the values); AID 2629; in the data active means inhibition mostly above about 10%, no sharp cut-off; inactive means mostly below about 6.7%
LYPLA1 inh: blocks human lysophospholipase 1, a PME1 counter-screen. O75608. recombinant LYPLA1, FP-Rh probe fluorescence polarization. inhibition, % at 5.9 µM. 320,000 tested, 0.16% active;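 active means inhibition above the mean of all tested compounds plus 3 SD, set per campaign, cut at about 14% in these data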;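 further: inhibitors block serine hydrolase probe labeling of LYPLA1 so polarization falls; 0% = enzyme with DMSO and 100% = wells lacking LYPLA1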
LYPLA2 confirm: LYPLA2 (human) inhibition, confirmation counter-screen; shares compounds with LYPLA2 inh; recombinant LYPLA2, FP-Rh probe fluorescence polarization; inhibition, % at 5.9 µM; 1,100 tested, 72% active;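 active means mean inhibition across replicates above the hit cutoff set in the primary screen, cut at about 26% in these data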;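 further: blocked labeling of the enzyme by serine hydrolase FP-Rh probe lowers polarization; 0% = enzyme with DMSO and 100% = wells lacking LYPLA2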
LYPLA2 gel ABPP: LYPLA2 (human) inhibition, late stage results | shares compounds with LYPLA2 inh | rhLYPLA2 in mouse brain proteome, gel ABPP FP-Rh | inhibition, % at 20 µM | 150 tested, 30% active | AID 652029;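 active means inhibition of LYPLA2 enzyme probe labeling above about 50%, limit read from the data; inactive means inhibition below that limit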;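 further: loss of FP-Rh probe labeling of the LYPLA2 gel band measured as band density; 0% = DMSO only control band and 100% = blank gel background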
Numbers without * were called inactive; . = no result given.

SMILES	LYPLA2 inh	EBNA-1 inhibitor	ZTA DNA inh	LANA-H2B inh	LYPLA1 inh	LYPLA2 confirm	others
O=[N+]([O-])c1ccc(OCCN2CCNCC2)cc1	29*	9	0	2	5	26*
Fc1ccccc1COc1ccc(/C=N/n2cnnc2)cc1	26*	-6	5	1	4	12
CC(C)c1ccc(NC(=O)NCc2ccccn2)cc1	28*	-9	11	0	4	-2
O=C(O)CCCCCN1C(=O)c2ccc(C(=O)O)cc2C1=O	3	-3	17	1	0	.
COc1ccc(-c2cc(=O)oc3cc(OC(C)C(=O)NCc4ccccn4)ccc23)cc1 (stereo unspecified)	12	1	11	1	-4	.
CCN(Cc1nc2ccccc2c(=O)[nH]1)C(=O)c1cc2c(s1)CCCCC2	-3	.	-6	-1	-4	.
CCCc1nn(C)c2c1C(c1cccnc1)C(C#N)=C(N)O2 (stereo unspecified)	29*	-8	-11	-2	2	-1
CCOC(=O)c1ccc(NC(=O)CCc2nc(-c3ccc(Cl)cc3)no2)cc1	5	-2	-8	2	-1	.
O=C(NCCOC(=O)c1ccccc1)c1ccccc1	6	.	-2	3	1	.
CCCCCCN1CC(=O)N2Cc3[nH]c4ccccc4c3C[C@H]2C1=O	58*	0	-10	-6	-1	58*	LYPLA2 gel ABPP=35
COCc1ccc(-c2ccc3c(c2)c(C#Cc2ccsc2)c(-c2cc(OC)cc(OC)c2)n3C)cc1	-2	.	-5	-1	-3	.
O=C(Nc1ccn(C2CC(OC(=O)c3ccccc3)C(CO)O2)c(=O)n1)c1ccccc1 (stereo unspecified)	26*	7	-8	-1	-3	10
COc1ccc(C(CNC(=O)c2cccc(S(=O)(=O)N3CCc4ccccc43)c2)N(C)C)cc1 (stereo unspecified)	.	.	.	1	.	.
C#CCOCCOCCOCCNc1nc(N2CCN(C(=O)CCCCCCCCCCNC(=O)Cn3cc(C[C@@H](C)O)nn3)CC2)nc(N2CCN(C(=O)CCCCCCCCCCNC(=O)[C@H](CCCCN)n3cc(C[C@@H](C)CC)nn3)CC2)n1	3	-4	7	-17	-3	.
Cc1ccc(-c2cc3c(N=O)c4ccccc4c-3n[nH]2)cc1	-44	16	5	8	-23	.
CCOC(=O)[C@H]1[C@H]2COc3cc(OC)ccc3[C@@H]2N2C(=O)CN(C)C(=O)[C@@]12C	.	.	.	2	.	.
O=C(N/N=C/c1ccc(N2CCOCC2)c([N+](=O)[O-])c1)c1ccc(F)cc1	0	14	2	-3	1	.
O=C1COc2ccc(C(=O)COC(=O)c3ccc(Cl)cc3[N+](=O)[O-])cc2N1	27*	0	-1	.	3	33*
N#Cc1ccc(COC(=O)CCc2c[nH]c3ccccc23)cc1	5	5	14	-1	-4	.
CN1CCN(C(=O)c2ccc3c(c2)S(=O)(=O)c2ccccc2C3=O)CC1	4	0	-12	-3	1	.
CCOC(=O)C1C(=O)OC2(CCCCC2)C1C(=O)OCC (stereo unspecified)	-3	1	6	-2	0	.
CC(=O)N1c2ccc(S(=O)(=O)N3CCC(C(=O)N4CCN(c5ccc(Cl)cc5)CC4)CC3)cc2CC1C (stereo unspecified)	92*	3	-5	-1	10	92*	LYPLA2 gel ABPP=75*
O=C(NCC(=O)N1CCN(C/C=C/c2ccccc2)CC1)c1ccc(OC(F)F)cc1	35*	.	-6	5	1	32*
COc1cccc(CC(=O)NCC2COc3ccccc3O2)c1OC (stereo unspecified)	-2	-6	-3	-153	0	.
CCOC(=O)CNC(=S)N(CCCN1CCN(C)CC1)Cc1cccs1	3	-9	2	-4	1	.
SMILES	LYPLA2 inh	EBNA-1 inhibitor	ZTA DNA inh	LANA-H2B inh	LYPLA1 inh	LYPLA2 confirm	others
O=C(NC(=S)Nc1ccc(Cl)c(C(=O)O)c1)c1cccc(COc2ccccc2)c1	37*	10	18	-1	7	38*
COc1cccc(N2CCN(C(=O)C3CCN(S(=O)(=O)c4ccc5c(c4)CC(C)N5C(C)=O)CC3)CC2)c1 (stereo unspecified)	40*	-2	-5	-4	1	49*
Cc1ccc2nc(NCc3ccco3)c(C=NCc3ccco3)c(=O)n2c1	32*	-3	-2	0	0	-3
Cc1cc2c(NC(=O)Nc3ccc(F)cc3)cccc2nn1	44*	-8	-25	-3	-9	54*	LYPLA2 gel ABPP=43
O=C(COC(=O)c1cncc(Br)c1)NCc1ccc(Cl)cc1	27*	-10	-11	167*	0	0
CC(C)CCNC(=O)NC(=O)CSc1ncccn1	-4	-5	0	2	1	.
Cc1c(NC(=S)NC(=O)c2ccc(COc3ccccc3)cc2)cccc1C(=O)O	30*	3	6	0	7	25
CC(C)c1ccc(NC2=NCC(=O)N2Cc2cccs2)cc1	34*	-8	5	-1	-2	26*
Cc1ccc(C(=O)N2CCN(c3cccc(C)c3C)CC2)cc1S(=O)(=O)N1CCOCC1	3	.	-15	-87	5	.
COC(=O)CSc1nccc(C)n1	44*	-4	10	2	4	1
O=C(C1=C(O)C(=O)N(CC2CCCO2)C1c1ccccc1)c1ccco1 (stereo unspecified)	1	2	-4	-2	0	.
CC(C)(C)c1ccc(C(=O)N2CCC(C(=O)NC3CCCCCC3)CC2)cc1	48*	-10	2	-3	0	54*	LYPLA2 gel ABPP=20
COc1cc(/C=C/C(=O)c2c(O)ccc3c(C)cc(=O)oc23)ccc1O	1	4	-9	-4	4	.
Cc1ccc(NS(=O)(=O)c2cccc3nsnc23)cc1[N+](=O)[O-]	2	-5	-2	5	0	.
O=C(NC(=S)Nc1ccc(Cl)c(C(=O)O)c1)c1ccc(OCc2ccccc2)cc1	37*	-3	15	5	8	33*
CCCC(=O)Nc1ccc(NC(=S)NC(=O)c2ccccc2[N+](=O)[O-])cc1	30*	-1	-4	-3	2	31*
COc1ccc(S(=O)(=O)N2CCCCCC2)cc1C(=O)N(C)CC(=O)Nc1ccccc1Br	38*	-2	-8	-3	2	1

Assay outcomes (PubChem BioAssay)
